Assay outcomes (PubChem)
Most compounds without a hit are left out; they make up all but 1.6% or so of the library.
KCNQ2 inh: rat KCNQ2 potassium channel inhibitors, primary screen, cell-based, CHO-K1, FluxOR thallium flux, B-score | Potassium voltage-gated channel subfamily KQT member 2 (Rattus norvegicus), O88943 | 20 min; stronger effect = lower value | B-score at 10 µM | hit rate 1.1% among 310,000 | AID 2156, 2009;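 active = fluorescence ratio B-score at most minus 3 library SDs, with starting brightness B-score within 2 library SDs, cut at about -5.5 in these data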
KCNQ2 pot: potentiators of rat KCNQ2 potassium channel; Potassium voltage-gated channel subfamily KQT member 2 (Rattus norvegicus), O88943; CHO-K1 KCNQ2, FluxOR thallium flux fluorescence; stronger effect = higher value; B-score at 10 µM; hit rate 0.54% among 310,000;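 active = fluorescence ratio B-score at least 3 SD of library B-scores, with initial fluorescence B-score within 3 of them, cut at about 5.3 in these data; same plate scores as AID 2156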;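 note: B-score of peak minus minimum over baseline fluorescence ratio after K+ and Tl+ stimulus; positive B-score means potentiation of KCNQ2 with more thallium influx and brighter signal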
Kir21 conf inh: mouse Kir2.1 channel blockers, retest, confirmation, cell-based, FluxOR thallium flux, duplicate; shares compounds with KCNQ2 pot; Kir2.1-expressing cells, FluxOR thallium flux fluorescence; stronger effect = lower value; Tl flux remaining, % of negative control (stronger effect = lower value), % at 10 µM; hit rate 41% among 2,300;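 active = Primary-screen hit whose thallium flux fell at least 3 control SD below untreated wells in both duplicates, with normal baseline fluorescence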;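 note: 0% = blank wells without stimulus and 100% = stimulated no-compound controls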
HEK293 ctr: parental HEK293 activity in Kir2.1 inhibitor counter-screen; shares compounds with KCNQ2 pot; parental HEK293 cells, FluxOR thallium flux fluorescence; 0% = unstimulated blank wells; FluxOR signal as % of negative control (100 = no effect), % at 10 µM; hit rate 19% among 2,300; AID 2105;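 active = dye signal at least 3 control SD above or below untreated wells in both duplicates, raw fluorescence within 3, either direction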;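 note: percent is based on the flux ratio of peak minus minimum fluorescence over baseline F0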
CHO-K1 Tl ctr: nonspecific thallium flux increase in parental CHO-K1, confirmation, counter-screen for KCNQ2 potentiator project, cell-based, FluxOR thallium flux, duplicate; hit rate 43% among 1,200; shares compounds with KCNQ2 pot; activity increase over 3SD of controls, % at 10 µM; AID 2282, 2010; parental CHO-K1 cells, FluxOR thallium flux fluorescence; zero = vehicle mean+3SD, 100% = vehicle-minus-blank window;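 active = signal rise of at least 3 SD above the untreated control mean, in both duplicate wells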;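 note: counter screen of KCNQ2 potentiator hits so any rise reflects channel-independent effects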
KCNQ1 pot spec: human KCNQ1 channel potentiation off-target, confirmation, selectivity assay for KCNQ2 potentiator project, cell-based, CHO, FluxOR thallium flux; activation over 3SD threshold, % at 10 µM; shares compounds with KCNQ2 pot; AID 2283, 2010; hit rate 28% among 1,200; CHO KCNQ1 stable, FluxOR thallium flux fluorescence; beyond 3SD, as % of vehicle-control signal;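 active = fluorescence ratio rise of at least 3 SD of vehicle wells above their mean, in both replicate wells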;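 note: 0% = vehicle mean plus 3 SD and 100% = vehicle minus unstimulated blank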
Target sequence (P51787 whole entry, looked up): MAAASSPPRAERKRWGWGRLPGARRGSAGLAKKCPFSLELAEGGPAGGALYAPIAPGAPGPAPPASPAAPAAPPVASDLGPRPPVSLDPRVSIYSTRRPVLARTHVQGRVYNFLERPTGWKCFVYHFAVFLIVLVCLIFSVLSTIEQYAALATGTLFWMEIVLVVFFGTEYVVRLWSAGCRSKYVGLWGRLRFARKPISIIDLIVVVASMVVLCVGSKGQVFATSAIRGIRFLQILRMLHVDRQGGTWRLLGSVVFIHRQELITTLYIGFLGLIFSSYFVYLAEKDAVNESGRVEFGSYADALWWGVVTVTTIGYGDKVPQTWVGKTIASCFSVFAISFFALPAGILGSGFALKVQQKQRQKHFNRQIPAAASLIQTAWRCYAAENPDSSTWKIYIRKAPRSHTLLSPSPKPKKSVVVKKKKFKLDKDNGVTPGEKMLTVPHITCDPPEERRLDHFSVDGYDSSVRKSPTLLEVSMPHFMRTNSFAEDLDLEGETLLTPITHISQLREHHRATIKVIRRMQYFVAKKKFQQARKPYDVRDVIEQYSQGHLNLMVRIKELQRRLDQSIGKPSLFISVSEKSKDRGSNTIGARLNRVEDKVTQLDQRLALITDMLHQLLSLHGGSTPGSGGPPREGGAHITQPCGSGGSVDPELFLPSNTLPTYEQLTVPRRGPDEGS
KCNQ2 pot conf: rat KCNQ2 channel potentiators, confirmation, cell-based, CHO, FluxOR thallium flux, duplicate; hit rate 68% among 1,200; potentiation, less the hit threshold, % at 10 µM; CHO-KCNQ2 cells, FluxOR thallium flux fluorescence; shares compounds with KCNQ2 pot;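 active = fluorescence ratio rising 3 SD or more over the vehicle control mean in both replicates, plus primary screen hit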;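 note: peak minus minimum thallium fluorescence divided by baseline after K/Tl stimulus; 0% = vehicle mean plus 3 SD and 100% = vehicle minus unstimulated blank difference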
Kir2-1 sel: mouse Kir2.1 channel activation off-target, confirmation, selectivity assay for KCNQ2 potentiator project, cell-based, HEK293, FluxOR thallium flux. HEK293 Kir2.1, FluxOR thallium flux fluorescence. hit rate 2% among 1,200. activity over 3SD threshold, % at 10 µM. AID 2345, 2010. shares compounds with KCNQ2 pot;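 active = fluorescence ratio rise of at least 3 SD above the vehicle-control mean, seen in both replicates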;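 note: 0% = vehicle mean plus 3 SD and 100% = vehicle minus no-stimulus blank window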
KCNQ2 W236L MoA: potentiators of retigabine-insensitive KCNQ2 W236L, mechanism study for KCNQ2 potentiator project, cell-based, rat KCNQ2 W236L, CHO, automated patch clamp. shares compounds with KCNQ2 pot. automated patch clamp current. current increase over 3SD of negative controls (%), stronger effect = higher value, % at 25 µM. hit rate 10% among 940. AID 2558, 2010;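 active = current increase at least 3 SD of the untreated controls above them in both duplicate recordings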
* marks the source's active call; other numbers are inactive results.

Results for COc1ccccc1CNC(=O)C1CCC(CNS(=O)(=O)c2ccccc2)CC1 (stereo not given) ?
KCNQ2 inh: inactive; KCNQ2 pot: 1.1

Results for CCOC(=O)c1ccc(NC(=S)NC(=O)c2cncc(Br)c2)cc1 ?
KCNQ2 inh: inactive

Results for O=C(c1cccc(COc2ccc(Cl)cc2Cl)c1)N1CCN(c2ccccn2)CC1 ?
KCNQ2 inh: inactive

Results for Cc1nn(-c2cccc(C(F)(F)F)c2)c(Cl)c1/C=N/Nc1cccc(C(=O)O)c1 ?
KCNQ2 inh: inactive; KCNQ2 pot: 9.9*; Kir21 conf inh: inactive; HEK293 ctr: inactive; CHO-K1 Tl ctr: -10; KCNQ1 pot spec: 30*; KCNQ2 pot conf: 98*; Kir2-1 sel: -36; KCNQ2 W236L MoA: 17%*

What do the screens show for `CCOCCOC(=O)C1=C(C)NC2=C(C(=O)CC(c3cccs3)C2)C1c1ccsc1` (stereo not given)?
KCNQ2 inh: inactive

Results for COc1ccc(CNCc2cccc(Oc3ccccc3)c2)cc1 ?
KCNQ2 inh: inactive; KCNQ2 pot: 2.1; Kir21 conf inh: 10%*; HEK293 ctr: inactive

Results for Cc1[nH][nH]c(=O)c1C(c1ccc(-c2cccc(C(=O)O)c2)o1)c1c(C)[nH][nH]c1=O ?
KCNQ2 inh: inactive

How did COc1ccccc1-c1c(C)oc2cc(OC(=O)c3ccco3)ccc2c1=O do in these assays?
KCNQ2 inh: inactive; KCNQ2 pot: 0.01; Kir21 conf inh: 70%*; HEK293 ctr: inactive

What do the screens show for `CC(C)(C)CC(=O)Nc1ccc(Nc2ccccc2)cc1`?
KCNQ2 inh: inactive; KCNQ2 pot: 6.3*; Kir21 conf inh: inactive; HEK293 ctr: inactive; CHO-K1 Tl ctr: 133*; KCNQ1 pot spec: -21; KCNQ2 pot conf: 16*; Kir2-1 sel: -40; KCNQ2 W236L MoA: inactive

What do the screens show for `Cc1cccc(Nc2nc(N3CCOCC3)nc(N3CCOCC3)n2)c1`?
KCNQ2 inh: inactive; KCNQ2 pot: 0.48

What do the screens show for `Cc1ccccc1C(=O)NC1CCN(CC(=O)Nc2ccccc2Cl)CC1`?
KCNQ2 inh: inactive; KCNQ2 pot: 1.5

How did COc1cccc(C(=O)NNC2=C(C(=O)C(F)(F)F)CCC2)c1 do in these assays?
KCNQ2 inh: inactive; KCNQ2 pot: 6.4*; Kir21 conf inh: inactive; HEK293 ctr: inactive; CHO-K1 Tl ctr: 3.0*; KCNQ1 pot spec: -7; KCNQ2 pot conf: 21*; Kir2-1 sel: -28; KCNQ2 W236L MoA: inactive

Results for CN(C)S(=O)(=O)N1CCC(Oc2cccc(C(=O)N3CCSCC3)c2)CC1 ?
KCNQ2 inh: inactive; KCNQ2 pot: 0.36

What do the screens show for `Cc1cccc(C(=O)NC2CCN(C(=O)NCc3ccccc3)CC2)c1`?
KCNQ2 inh: inactive; KCNQ2 pot: 1.1
